MCF10A rereplic – inducers of DNA re-replication in MCF 10A breast cells | MCF 10A DNA re-replication, Hoechst nuclear intensity, 48 h | Potency, µM (series often up to 46.1 µM), actives largely listed as activators | 2.9% of 350,000 active; note: nearly all actives have a fitted effect of over 50% in size
PINK1 modulator – modulators of PINK1 expression; PINK1 immunofluorescence, high-content cytometry, 24 h; Potency, µM (doses to about 76.6 µM), actives largely listed as activators; 0.2% of 410,000 active; AID 624263; active = well fitted activation curve with a large enough effect; inconclusive = small, poorly fitted or top-dose-only effect; cell line not stated here; note: nearly all actives have a fitted effect of over 65% in size
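Stable cell line, 250 cells/well, 12 h attachment; compounds pinned at 5 concentrations, 24 h; CCCP control. Fixed with nuclear dye, primary antibodies 12 h at 10 degrees C, secondary plus cell stain; laser-scanning cytometer read.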
TSG101-PTAP inh – blocks PTAP/TSG101 interaction to inhibit HIV-1 budding. Q99816. Fluorescence polarization, FITC-PTAP peptide / Tsg101 binding. Potency, µM (doses to about 115 µM), most hits filed as inhibitors. AID 493005. 340,000 tested, under 10 active; active = well fitted inhibition curve with a large enough effect in the main read-out, with a control signal flat, not every such curve was filed as active; inconclusive = small, poorly fitted or top-dose-only effect, or effect the other way, or a change in a side signal; inactive = no such curve, though single readings can be large or run the other way
Target sequence (Q99816 whole entry, looked up): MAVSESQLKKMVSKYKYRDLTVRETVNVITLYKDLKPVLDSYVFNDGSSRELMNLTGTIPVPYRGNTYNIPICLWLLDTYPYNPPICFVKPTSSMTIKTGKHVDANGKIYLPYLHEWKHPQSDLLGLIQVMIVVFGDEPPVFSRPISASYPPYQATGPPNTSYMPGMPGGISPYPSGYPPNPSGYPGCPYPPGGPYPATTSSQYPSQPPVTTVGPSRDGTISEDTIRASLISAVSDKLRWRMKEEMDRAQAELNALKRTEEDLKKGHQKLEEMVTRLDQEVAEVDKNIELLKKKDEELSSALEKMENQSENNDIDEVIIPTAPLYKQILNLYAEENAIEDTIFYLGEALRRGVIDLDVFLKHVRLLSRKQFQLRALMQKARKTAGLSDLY
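Steps: Tsg101 binding domain dispensed (10 uM final), compounds pinned in DMSO, FITC-labeled PTAP-motif peptide added (50 nM final); after 20 min binding at room temperature, polarization measured.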
SW480 rereplic – induces DNA re-replication in SW480 colon adenocarcinoma cells | Potency, µM (doses to about 46.1 µM), usual class: activators | 1.8% of 340,000 active | AID 624297 | SW480 DNA re-replication, Hoechst DNA content imaging, 48 h; note: nearly all actives have a fitted effect of over 55% in size
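Compounds, transferred as 23 nL by pin tool, were incubated with cells for 48 hr; DNA content per nucleus was then quantified by Hoechst staining and fluorescence plate imaging.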
KB-3-1 tox – KB-3-1 parental cell cytotoxicity; KB-3-1 viability, CellTiter-Glo ATP luminescence, 72 h; Potency, µM (top dose mostly 46.1 µM), usual class: cytotoxic; 1.4% of 400,000 active; note: nearly all actives have a fitted effect of over 60% in size
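Viability of parental KB-3-1 cells, measured by CellTiter-Glo luminescence, followed a 72 h incubation at 37 °C with pinned compounds in phenol-red-free DMEM containing 10% FBS.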
KB-V1 MDR tox – kills drug-selected multidrug resistant KB-V1 cells; KB-V1 MDR cells viability, CellTiter-Glo, 72 h; Potency, µM (highest dose often 46.1 µM), usual class: cytotoxic; 3.4% of 400,000 active; AID 1347076; note: nearly all actives have a fitted effect of over 60% in size
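Cytotoxicity via CellTiter-Glo luminescence after 72 h compound exposure at 37 degrees C. Cells: drug-selected KB-V1 line, DMEM phenol-red free plus 10% FBS. Compounds tested at multiple concentrations; normalized data fitted to concentration-effect curves.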
Each line names hits and unclear results; the compound was inactive in the other large screens. Shown are actives, neighbours in structure and some others; about 6.8% of the full set was active somewhere. Unless noted, calls come from the whole dose curve; as a rule, active = well fitted curve in the direction sought with a large enough effect; inconclusive = small, poorly fitted or top-dose-only effect, or another doubt; inactive = no such curve, though single readings can be large; an effect the other way counts as inactive or inconclusive.

N=c1c2c(-c3ccccc3)c(-c3ccccc3)oc2ncn1CCN1CCOCC1	KB-3-1 tox inconclusive, KB-V1 MDR tox inconclusive
Cc1ccc(S(=O)(=O)N2CCN(c3nc(-c4cccs4)nc(C)c3C)CC2)cc1	none (no result: MCF10A rereplic, TSG101-PTAP inh, SW480 rereplic)
CSc1nc2c(sc3ccccc32)c(=O)n1Cc1ccc(C)cc1	KB-V1 MDR tox inconclusive (no result: MCF10A rereplic, TSG101-PTAP inh, SW480 rereplic)
COc1cccc(NC(=O)c2sc3nc(N4CCOCC4)c4c(c3c2N)CCCC4)c1	MCF10A rereplic 2.3µM
COc1cccc(Cn2c(=O)n(-c3cccc(Cl)c3)c(=O)c3c4c(sc32)CN(C(C)=O)CC4)c1	KB-V1 MDR tox inconclusive (no result: MCF10A rereplic, TSG101-PTAP inh, SW480 rereplic)
OC(CNc1nc(C(F)(F)F)nc2ccccc12)c1ccccc1 (stereo not drawn)	KB-3-1 tox inconclusive, KB-V1 MDR tox 11.6µM
Cn1c(CN2CCOCC2)nc2cc(NC(=O)c3ccccc3Cl)ccc21	KB-V1 MDR tox inconclusive (no result: PINK1 modulator)
COc1ccc(C(=O)CCN2CCc3cc(OC)c(OC)cc3C2)cc1	MCF10A rereplic 3.7µM
CCNc1ncc2nc(C)c(=O)n(CCc3ccccc3)c2n1	none (no result: MCF10A rereplic, TSG101-PTAP inh, SW480 rereplic, KB-3-1 tox, KB-V1 MDR tox)
C[n+]1ccccc1N1CCN(c2ccccc2Cl)CC1	KB-3-1 tox 21µM
Cc1cc(=O)oc2cc(OCC(=O)N3CC(C)OC(C)C3)ccc12 (stereo not drawn)	none
CCCCNC(=O)C[C@@H]1C[C@@]2(C(=O)OC)CC(C)(C)CC=C2N(Cc2ccc3c(c2)OCO3)C1=O	KB-V1 MDR tox inconclusive (no result: MCF10A rereplic, PINK1 modulator, TSG101-PTAP inh, SW480 rereplic)
COc1ccc2nc(NC(=O)c3ccc4ncsc4c3)sc2c1	MCF10A rereplic 14.6µM, SW480 rereplic inconclusive
CN(C)/C=C1/C=C(c2ccccc2)OC1=O	MCF10A rereplic 18.4µM, SW480 rereplic inconclusive
COc1ccc(/C=N/NC(=O)c2nc(-c3ccccc3)cc(-c3ccccc3)n2)cc1	MCF10A rereplic inconclusive
O=C(/C=C/c1ccc(F)cc1)c1cc(Br)ccc1O	none
COc1ccccc1C(=O)/C=C/c1ccc(N2CCCCC2)c([N+](=O)[O-])c1	MCF10A rereplic 6.51µM, SW480 rereplic 18.4µM, KB-3-1 tox inconclusive, KB-V1 MDR tox 10.3µM
COc1ccccc1OCc1nc(-c2cccc(C)c2)no1	none (no result: MCF10A rereplic, TSG101-PTAP inh, SW480 rereplic)
O=C1C2C3C=CC(C3)C2C(=O)N1c1ccc2c(c1)CCC2 (stereo not drawn)	KB-V1 MDR tox 18.4µM
COc1ccc(/C(O)=C/C(=O)C(=O)Nc2c(C)n(C)n(-c3ccccc3)c2=O)cc1	MCF10A rereplic inconclusive, KB-V1 MDR tox 16µM
CSc1ccccc1C(=O)N1CCN(c2cccc(Cl)c2)CC1	MCF10A rereplic inconclusive, SW480 rereplic 23µM, KB-V1 MDR tox 16µM
C[C@@H](NCCCc1cccc(C(F)(F)F)c1)c1cccc2ccccc12	MCF10A rereplic 21µM, PINK1 modulator inconclusive, SW480 rereplic inconclusive, KB-3-1 tox inconclusive, KB-V1 MDR tox inconclusive (no result: TSG101-PTAP inh)
Cc1ccc2c(c1)nnn2C1CCN(S(=O)(=O)c2ccc(C(=O)N3CC(C)CC(C)C3)cc2)CC1 (stereo not drawn)	KB-3-1 tox 16µM, KB-V1 MDR tox inconclusive
COC(=O)C1CCN(Cc2ccc3c(c2)CN(C(=O)c2ccc(-n4cnnn4)cc2)CCO3)CC1	none (no result: MCF10A rereplic, TSG101-PTAP inh, SW480 rereplic, KB-3-1 tox, KB-V1 MDR tox)
O=C(CCCOc1ccc(Cl)cc1Cl)Nc1cc(S(=O)(=O)N2CCOCC2)ccc1N1CCOCC1	KB-V1 MDR tox 6.5µM
N=c1c2c(-c3ccccc3)c(-c3ccccc3)n(Cc3ccco3)c2ncn1CCCN1CCOCC1	MCF10A rereplic inconclusive, SW480 rereplic inconclusive, KB-3-1 tox 20.6µM, KB-V1 MDR tox 20.6µM
Cc1cc(C)c(NC(=O)CCN2C(=O)c3ccccc3Sc3ncccc32)c(C)c1	KB-V1 MDR tox inconclusive (no result: MCF10A rereplic, TSG101-PTAP inh, SW480 rereplic)
Brc1cccc(-c2nnc3sc(CN4CCC5(CC4)OCCO5)cn23)c1	KB-V1 MDR tox 20.6µM
COc1ccc(-c2nc(C3CCCCC3)no2)cc1OC	KB-V1 MDR tox 16.4µM (no result: TSG101-PTAP inh)
O=C(N/N=C/c1c[nH]c2ccccc12)c1cc(-c2ccccc2)n[nH]1	none
COC(=O)C1=C(C)NC(C)=C(C(=O)OC)C1c1ccc(-c2cc(Cl)ccc2Cl)o1	MCF10A rereplic inconclusive
COc1ccc(-n2cc(C#N)c(=O)n(Cc3ccc(F)cc3)c2=O)cc1	MCF10A rereplic inconclusive, SW480 rereplic 13µM, KB-V1 MDR tox inconclusive
N=c1c2c(-c3ccccc3)c(-c3ccccc3)n(Cc3ccccc3)c2ncn1CCO	MCF10A rereplic inconclusive, SW480 rereplic inconclusive, KB-V1 MDR tox 18.4µM
CC1CCc2c(sc(Nc3nc4c(F)cccc4s3)c2C(N)=O)C1 (stereo not drawn)	MCF10A rereplic 7.3µM, SW480 rereplic inconclusive
CCN(CC)CCOC(=O)c1ccc(NC(=O)c2cc3c(=O)n(CC)c4ccccc4c3s2)cc1	none (no result: MCF10A rereplic, TSG101-PTAP inh, SW480 rereplic)
O=C(CCc1ccc(S(=O)(=O)N2CCOCC2)cc1)Nc1nc(COc2ccccc2)cs1	MCF10A rereplic inconclusive, KB-3-1 tox 5.2µM, KB-V1 MDR tox 2.9µM
COc1ccc(-c2cc(OC(=O)c3cccc(C)c3)c3c(C)oc(C)c3c(=O)c2)cc1	none (no result: MCF10A rereplic, TSG101-PTAP inh, SW480 rereplic)
COC(=O)c1ccccc1S(=O)(=O)N(Cc1cc2ccc(OC)cc2[nH]c1=O)CC1CCCO1 (stereo not drawn)	KB-V1 MDR tox 15µM
CN1CCN(c2cccc(Nc3nn4c(=O)c5ccc(Br)cc5nc4s3)c2)CC1	none (no result: MCF10A rereplic, PINK1 modulator, TSG101-PTAP inh, SW480 rereplic)
CCCCCCc1cc2cc(C(=O)NC)c(=N)oc2cc1O	MCF10A rereplic inconclusive, TSG101-PTAP inh inconclusive, SW480 rereplic 12.6µM
O=C(/C=C/c1cccc([N+](=O)[O-])c1)c1cccs1	MCF10A rereplic 3.26µM, SW480 rereplic 5.8µM, KB-3-1 tox inconclusive, KB-V1 MDR tox inconclusive
COc1ccccc1N1CCN(CCCC(=O)c2ccc(F)cc2)CC1	none
Clc1ccc(-c2c[n+](Cc3cccc(Cl)c3)c3n2CCC3)cc1	KB-3-1 tox 6.5µM
CC(=O)Nc1ccc(S(=O)(=O)NCc2cccn2Cc2cccc(C)c2)cc1	none (no result: MCF10A rereplic, TSG101-PTAP inh, SW480 rereplic)
COC(=O)N/N=C/c1cn(CCCOc2ccccc2)c2ccccc12	MCF10A rereplic inconclusive, SW480 rereplic inconclusive, KB-3-1 tox inconclusive, KB-V1 MDR tox 23µM
CCC(Sc1nc(C)cc(C)n1)C(=O)NC1=NN=C(c2ccc(C)cc2)CS1 (stereo not drawn)	MCF10A rereplic inconclusive, PINK1 modulator 14.1µM, SW480 rereplic inconclusive
O=C(CSC(=S)N1CCCC1)c1cc(Br)cc(Br)c1O	SW480 rereplic 5.17µM
CCOc1ccc(NC2=C(OC)C(=O)c3ccccc3C2=O)cc1	KB-V1 MDR tox inconclusive
COc1ccc(C(=O)c2cn(Cc3ccccc3F)c3cc4c(cc3c2=O)OCO4)cc1	none (no result: MCF10A rereplic, TSG101-PTAP inh, SW480 rereplic)
CNc1c(NS(=O)(=O)c2ccc(F)c(Cl)c2)c(=O)oc2ccccc12	none
Cc1ccc(N(Cc2cc3ccccc3[nH]c2=O)S(=O)(=O)c2ccccc2)cc1	none
CCOc1ccccc1N1CCN(c2ncnc3scc(-c4ccc(OC)cc4)c23)CC1	MCF10A rereplic inconclusive, SW480 rereplic inconclusive, KB-3-1 tox 13µM, KB-V1 MDR tox inconclusive

Bioassay records (PubChem)
